# PubChem BioAssay (EPA / NIEHS)
# The source made the active and inactive calls. The calls were made as follows: active = hit-call score of the fitted dose curve at least 0.9, where 1 is the maximum; inactive = score below 0.9.
# Read-out: CYP3A5 (gene 1577)
# Experiment: LTEA_HepaRG_CYP3A5: Life Technologies and Expression Analysis (LTEA) Assay for CYP3A5 using HepaRG (AID 2283493)
# Details: mRNA level, 48 h; actives raise or lower the signal
# How it was run: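 qRT-PCR read-out: CYP3A5 transcript in HepaRG lysates, housekeeping-normalized (ACTB/GAPDH/POLR2A), fitted bidirectionally against 0.5% DMSO baseline. Exposure 48 h, eight half-log concentrations up to 100 uM, duplicates.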
Compound,outcome,AC50
CCCCOC(=O)c1ccc(O)cc1,inactive,
O=c1ccc2ccccc2o1,inactive,
CC(C)(c1cc(Br)c(O)c(Br)c1)c1cc(Br)c(O)c(Br)c1,inactive,
CCOC(=O)O[C@H](C)OC(=O)c1ccc2c(c1)cc(C(=O)NC1CCN(C(C)C)CC1)n2Cc1cc(-c2ccc(Cl)s2)on1,inactive,
CC1(C)NC(=O)N(c2ccc([N+](=O)[O-])c(C(F)(F)F)c2)C1=O,,32.3 µM (active)
Cc1occc1C(=O)Nc1ccc(C(=O)N2CCC(F)(F)/C(=C\C(=O)N3CCC(N4CCCCC4)CC3)c3ccccc32)cc1,inactive,
COc1ccc2cc(S(=O)(=O)N[C@H](CC(=O)N[C@H](Cc3ccc(CN4[C@H](C)CCC[C@@H]4C)cc3)C(=O)N(C)C(C)C)c3ccc4c(c3)OCO4)ccc2c1,,22.1 µM (active)
CCCCCCCC[Si](OCC)(OCC)OCC,inactive,
O=C(O)c1ccccc1C(=O)OCc1ccccc1,inactive,
Cc1oc2c(NC(=O)c3c(Cl)cccc3Cl)cccc2c1C(C)(C)O,inactive,
Cc1ccc(C(C)C)cc1,inactive,
O=CCCCC=O,inactive,
CC(=O)N1CCN(c2ccc(OC[C@H]3CO[C@](Cn4ccnc4)(c4ccc(Cl)cc4Cl)O3)cc2)CC1,,50 µM (active)
CC(C)(C)c1csc(-c2cc3cc(OCc4ccccc4CC(=O)O)ccc3o2)n1,,81.3 µM (active)
CCN(Cc1cccc(S(=O)(=O)O)c1)c1ccc(C(=C2C=CC(=[N+](CC)Cc3cccc(S(=O)(=O)O)c3)C=C2)c2ccccc2S(=O)(=O)[O-])cc1,inactive,
O=C(O)Cn1c(=O)n(Cc2ccc(Br)cc2F)c(=O)c2ccc(Cl)cc21,inactive,
CN(C)c1ccc(C(=C2C=CC(=[N+](C)C)C=C2)c2ccc(N(C)C)cc2)cc1,,24.6 µM (active)
CC/C(=C(/CC)c1ccc(O)cc1)c1ccc(O)cc1,,50 µM (active)

Compound,outcome,AC50
CCCOC(=O)c1cc(O)c(O)c(O)c1,inactive,
O=C(Nc1ccc(Cl)cc1)Nc1ccc(Cl)c(Cl)c1,inactive,
c1ccc2ccccc2c1,inactive,
CC(C)(C)c1cc(/C=C2\SC(N)=NC2=O)cc(C(C)(C)C)c1O,,93.5 µM (active)
C[C@]12CC[C@@H]3c4ccc(O)cc4CC[C@H]3[C@@H]1CC[C@H]2O,inactive,
Cc1cc2c(cc1C(F)(F)F)N(C(=O)Nc1ccc(Oc3cccnc3C)nc1)CC2,,73.1 µM (active)
Clc1ccccc1C(c1ccccc1)(c1ccccc1)n1ccnc1,inactive,
CCCCCCCCCCCO,inactive,
CN1C(=O)N(c2ccccc2Br)Cc2cnc(Nc3ccc4c(c3)OCC(CO)O4)nc21 (centres undefined),,82.1 µM (active)
Cc1c2ccccc2c(C)c2c1ccc1ccccc12,,11.9 µM (active)
CC(C)(O)c1ccc(CNC(=O)c2cccnc2Oc2ccc3nonc3c2)cc1,inactive,
COc1cc(C(=O)NC2CCN(C)CC2)ccc1Nc1ncc2c(n1)N(C1CCCC1)CC(F)(F)C(=O)N2C,inactive,
Cc1cn([C@H]2C[C@H](N=[N+]=[N-])[C@@H](CO)O2)c(=O)[nH]c1=O,inactive,
CCCCOC(=O)CC(CC(=O)OCCCC)(OC(C)=O)C(=O)OCCCC,inactive,
CN(C)C(=O)C1(N2CCCCC2)CCN(CC[C@@]2(c3ccc(Cl)c(Cl)c3)CN(C(=O)c3ccccc3)CCO2)CC1,inactive,
CCCCCc1ccc(N)cc1,inactive,
CCO[Si](CCCNC(N)=O)(OCC)OCC,inactive,
O=C1c2ccccc2C(=O)N1CCc1noc(-c2ccc(CN3CCCCCC3)s2)n1,inactive,

# Read-out: Fatty Acid-Binding Protein 1 (FABP1), FABP1 (gene 2168)
# Experiment: LTEA_HepaRG_FABP1: Life Technologies and Expression Analysis (LTEA) Assay for Fatty Acid-Binding Protein 1 (FABP1) using HepaRG (AID 2283494)
# Details: mRNA level, 48 h; actives raise or lower the signal
# How it was run: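 Values reflect bidirectional concentration-response fitting of FABP1 mRNA change against 0.5% DMSO controls. Human HepaRG cultures received eight half-log doses (top 100 uM) for 48 h; expression quantified by TaqMan qRT-PCR with housekeeping-gene normalization.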
Compound,outcome,AC50
CCCCOC(=O)c1ccc(O)cc1,inactive,
O=c1ccc2ccccc2o1,,36.8 µM (active)
CC(C)(c1cc(Br)c(O)c(Br)c1)c1cc(Br)c(O)c(Br)c1,inactive,
CCOC(=O)O[C@H](C)OC(=O)c1ccc2c(c1)cc(C(=O)NC1CCN(C(C)C)CC1)n2Cc1cc(-c2ccc(Cl)s2)on1,inactive,
CC1(C)NC(=O)N(c2ccc([N+](=O)[O-])c(C(F)(F)F)c2)C1=O,,66.7 µM (active)
C[C@]12CC[C@@H]3c4ccc(O)cc4CC[C@H]3[C@@H]1CCC2=O,,30.8 µM (active)
Cc1occc1C(=O)Nc1ccc(C(=O)N2CCC(F)(F)/C(=C\C(=O)N3CCC(N4CCCCC4)CC3)c3ccccc32)cc1,inactive,
COc1ccc2cc(S(=O)(=O)N[C@H](CC(=O)N[C@H](Cc3ccc(CN4[C@H](C)CCC[C@@H]4C)cc3)C(=O)N(C)C(C)C)c3ccc4c(c3)OCO4)ccc2c1,,12.1 µM (active)
CCCCCCCC[Si](OCC)(OCC)OCC,inactive,
O=C(O)c1ccccc1C(=O)OCc1ccccc1,,28.1 µM (active)
Cc1oc2c(NC(=O)c3c(Cl)cccc3Cl)cccc2c1C(C)(C)O,,62.1 µM (active)
Cc1ccc(C(C)C)cc1,inactive,
O=CCCCC=O,inactive,
CC(=O)N1CCN(c2ccc(OC[C@H]3CO[C@](Cn4ccnc4)(c4ccc(Cl)cc4Cl)O3)cc2)CC1,,12.7 µM (active)
CC(C)(C)c1csc(-c2cc3cc(OCc4ccccc4CC(=O)O)ccc3o2)n1,,32.6 µM (active)
CCN(Cc1cccc(S(=O)(=O)O)c1)c1ccc(C(=C2C=CC(=[N+](CC)Cc3cccc(S(=O)(=O)O)c3)C=C2)c2ccccc2S(=O)(=O)[O-])cc1,inactive,
O=C(O)Cn1c(=O)n(Cc2ccc(Br)cc2F)c(=O)c2ccc(Cl)cc21,inactive,
CN(C)c1ccc(C(=C2C=CC(=[N+](C)C)C=C2)c2ccc(N(C)C)cc2)cc1,,2.76 µM (active)
CC/C(=C(/CC)c1ccc(O)cc1)c1ccc(O)cc1,,94.1 µM (active)

Compound,outcome,AC50
CCCOC(=O)c1cc(O)c(O)c(O)c1,,30.1 µM (active)
O=C(Nc1ccc(Cl)cc1)Nc1ccc(Cl)c(Cl)c1,,16.7 µM (active)
c1ccc2ccccc2c1,inactive,
CO[C@H]1/C=C/O[C@@]2(C)Oc3c(C)c(O)c4c(O)c(c(/C=N/N5CCN(C)CC5)c(O)c4c3C2=O)NC(=O)/C(C)=C\C=C\[C@H](C)[C@H](O)[C@@H](C)[C@@H](O)[C@@H](C)[C@H](OC(C)=O)[C@@H]1C,,0.486 µM (active)
CC(C)(C)c1cc(/C=C2\SC(N)=NC2=O)cc(C(C)(C)C)c1O,,14.8 µM (active)
C[C@]12CC[C@@H]3c4ccc(O)cc4CC[C@H]3[C@@H]1CC[C@H]2O,,74.3 µM (active)
Cc1cc2c(cc1C(F)(F)F)N(C(=O)Nc1ccc(Oc3cccnc3C)nc1)CC2,,11.6 µM (active)
Clc1ccccc1C(c1ccccc1)(c1ccccc1)n1ccnc1,,18.1 µM (active)
CCCCCCCCCCCO,inactive,
CN1C(=O)N(c2ccccc2Br)Cc2cnc(Nc3ccc4c(c3)OCC(CO)O4)nc21 (centres undefined),,58.8 µM (active)
Cc1c2ccccc2c(C)c2c1ccc1ccccc12,,50 µM (active)
CC(C)(O)c1ccc(CNC(=O)c2cccnc2Oc2ccc3nonc3c2)cc1,inactive,
COc1cc(C(=O)NC2CCN(C)CC2)ccc1Nc1ncc2c(n1)N(C1CCCC1)CC(F)(F)C(=O)N2C,,6.44 µM (active)
Cc1cn([C@H]2C[C@H](N=[N+]=[N-])[C@@H](CO)O2)c(=O)[nH]c1=O,inactive,
CCCCOC(=O)CC(CC(=O)OCCCC)(OC(C)=O)C(=O)OCCCC,inactive,
CN(C)C(=O)C1(N2CCCCC2)CCN(CC[C@@]2(c3ccc(Cl)c(Cl)c3)CN(C(=O)c3ccccc3)CCO2)CC1,,17 µM (active)
CCCCCc1ccc(N)cc1,inactive,
CCO[Si](CCCNC(N)=O)(OCC)OCC,inactive,
O=C1c2ccccc2C(=O)N1CCc1noc(-c2ccc(CN3CCCCCC3)s2)n1,inactive,
